# Records with an inconclusive call do not appear. Activity calls are given as the source filed them. How the source made its calls, unless noted: active means hit-call score of the fitted dose curve at least 0.9, where 1 is the maximum; inactive means score below 0.9.
# Columns and labels:
# [1] = CCTE_Deisenroth_AIME_384WELL_CTox_Active: Cytotoxicity Assessment (CTOX) in CCTE's 384-well Estrogen Receptor Transactivation Assay with AIME metabolic competence (metabolism positive), Deisenroth Lab (AID 2284037; active means hit-call score of the fitted dose curve at least 0.9, where 1 is the maximum;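 further: chemicals first conditioned 2 h by alginate-bound induced rat liver S9 before cells; activity means signal loss indicating cell death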)
# Outline: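 VM7Luc4E2 breast cells received medium pre-incubated 2 h with chemical over alginate microspheres holding induced male Sprague Dawley rat liver S9; viability read 24 h later by protease-substrate fluorescence. Loss of signal, bidirectional fit, 0.002–200 uM.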
# [2] = target: Estrogen receptor (Homo sapiens) (UniProt P03372); assay: CCTE_Deisenroth_AIME_384WELL_LUC_Inactive: CCTE's 384-well Estrogen Receptor Transactivation Assay without AIME metabolic competence (ERTA luciferase; metabolism negative), Deisenroth Lab (AID 2284038; active means hit-call score of the fitted dose curve at least 0.9, where 1 is the maximum;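 further: hits raise estrogen receptor luciferase signal so potencies reflect agonists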)
# Outline: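 Metabolism-negative mode: chemicals (10-point, 0.002–200 uM) held 2 h with alginate-water microspheres, then conditioned medium applied to VM7Luc4E2 cells for 24 h. Luciferase induction referenced to 17beta-estradiol.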
# [3] = CCTE_Deisenroth_AIME_384WELL_CTox_Inactive: Cytotoxicity Assessment (CTOX) in CCTE's 384-well Estrogen Receptor Transactivation Assay without AIME metabolic competence (metabolism negative), Deisenroth Lab (AID 2284039; active means hit-call score of the fitted dose curve at least 0.9, where 1 is the maximum;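 further: cell viability via live-cell protease substrate cleaved to fluorescent probe; cells exposed 24 h to medium preincubated 2 h with alginate-water beads without S9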)
# Outline: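 Fluorescent protease-substrate viability readout after 24 h exposure of VM7Luc4E2 cells to conditioned medium. Chemicals (0.002–200 uM) first sat 2 h over alginate-water beads, no S9. Data fitted bidirectionally, loss of signal meaning viability loss.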
# [4] = target: Estrogen receptor (Homo sapiens) (UniProt P03372); assay: CCTE_Deisenroth_AIME_384WELL_LUC_Shift: CCTE's 384-well Estrogen Receptor Transactivation Assay with AIME metabolic competence data shift (ERTA luciferase; difference in metabolism positive and negative), Deisenroth Lab (AID 2284041);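 further: shift is response with S9 minus without S9 so positive means metabolism raised ER signal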
# Outline: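 Here, parent compounds undergo 2 h phase I metabolism by PB/BNF-induced rat S9 before 24 h transactivation in VM7Luc4E2 cells; the curve models S9-positive minus S9-negative response over a 10-point series.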
# [5] = CCTE_Shafer_MEA_dev_firing_rate_mean: CCTE's Neural Network Formation Assay for Mean Firing Rate, Shafer Lab (AID 2284031);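 on AC50: curve fitted for loss of firing so AC50 reflects decreased mean firing rate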
# Outline: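 Rat primary cortical neurons were seeded on multielectrode arrays and treated from plating through day 12, with redosing at each feed. Spontaneous spiking was recorded four times; mean firing rate AUC was fitted downward against DMSO.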
# [6] = CCTE_Shafer_MEA_dev_per_burst_spike_percent: CCTE's Neural Network Formation Assay for Percent of Spikes in a Burst, Shafer Lab (AID 2284032);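 on AC50: fitted as a decrease in burst spike percentage below DMSO baseline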
# Outline: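 Rat primary cortical neurons on 16-electrode MEA wells, dosed from plating day 0 for 12 days with renewal on DIV 5 and 9; spikes-in-bursts percentage averaged over bursting electrodes, collapsed as AUC across days 5, 7, 9, 12; loss direction versus DMSO.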
# [7] = CCTE_Shafer_MEA_dev_active_electrodes_number: CCTE's Neural Network Formation Assay for Number of Active Electrodes, Shafer Lab (AID 2284040; active means hit-call score of the fitted dose curve at least 0.9, where 1 is the maximum;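 further: potency for loss of active electrodes versus DMSO so lower counts are hits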)
# Outline: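 Primary rat cortical neurons on 16-electrode MEA wells, exposed from day 0 through day 12 with compound renewed at DIV 5 and 9 feeds. Active electrodes (mean firing ≥5 spikes/min) counted at DIV 5, 7, 9, 12; trapezoidal AUC across days, loss-of-signal versus DMSO.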
# [8] = CCTE_Shafer_MEA_dev_burst_rate: CCTE's Neural Network Formation Assay for Burst Rate, Shafer Lab (AID 2284042);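 on AC50: potency for loss of burst rate below DMSO control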
# Outline: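 Exposure ran continuously over 12 days of network development in rat cortical cultures, with compound refreshed during full media changes on DIV 5 and 9. Single-electrode bursts per recording time, well-mean over active electrodes, trapezoidal AUC across days 5–12, fitted downward relative to DMSO.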
# [9] = CCTE_Shafer_MEA_dev_bursting_electrodes_number: CCTE's Neural Network Formation Assay for Number of Bursting Electrodes, Shafer Lab (AID 2284043; active means hit-call score of the fitted dose curve at least 0.9, where 1 is the maximum;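 further: potency is for loss of bursting electrodes relative to DMSO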)
# Outline: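 Primary rat cortical neurons were cultured on PEI-coated 48-well MEA plates (16 electrodes/well) and exposed from plating through day 12, with compound renewed at feeds on DIV 5 and 9. Electrodes bursting ≥1 per 2 min were counted on DIV 5, 7, 9, 12; trapezoidal AUC taken.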
# [10] = CCTE_Shafer_MEA_dev_per_burst_interspike_interval: CCTE's Neural Network Formation Assay for Burst Interspike Interval, Shafer Lab (AID 2284044);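 further: mean spike spacing inside bursts as AUC over recordings on days 5 7 9 12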;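 on AC50: potency for a decrease of within-burst interspike interval below DMSO level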
# Outline: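 Primary rat cortical neurons on 48-well MEA plates, exposed from day 0 through day 12, treatment renewed at DIV 5 and 9. Within-burst interspike interval recorded days 5, 7, 9, 12, well-averaged, summarised as AUC; negative fit versus DMSO.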
# [11] = CCTE_Shafer_MEA_dev_burst_duration_mean: CCTE's Neural Network Formation Assay for Mean Burst Duration, Shafer Lab (AID 2284045);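 on AC50: curve fitted for loss meaning shorter burst duration than DMSO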
# Outline: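 Primary rat cortical neurons on PEI-coated 16-electrode MEA wells, exposed from plating through day 12 with compound renewed at DIV 5 and 9; spontaneous activity recorded days 5, 7, 9, 12. Well-mean burst duration collapsed as trapezoidal AUC, fitted for loss versus DMSO.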
# [12] = CCTE_Shafer_MEA_dev_interburst_interval_mean: CCTE's Neural Network Formation Assay for Mean Interburst Interval, Shafer Lab (AID 2284046);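 further: well-mean interburst interval of bursting electrodes as AUC over four recording days; curve fitted for decrease in interburst interval relative to DMSO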
# Outline: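 Primary rat cortical neurons on PEI-coated 48-well MEA plates (laminin added with cells at plating) (16 electrodes/well), exposed from plating day 0 with renewal at DIV 5 and 9. Mean inter-burst interval averaged over bursting electrodes, AUC across days 5, 7, 9, 12; DMSO baseline.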
# [13] = CCTE_Shafer_MEA_dev_inter_network_spike_interval_mean: CCTE's Neural Network Formation Assay for Mean Inter-network Spike Interval, Shafer Lab (AID 2284047)
# Outline: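 Mean time between consecutive network-spike peaks, recorded extracellularly (adaptive spike detection) on DIV 5, 7, 9 and 12, summarized as trapezoidal AUC. Rat cortical cultures on MEAs dosed continuously days 0–12, re-dosed at feeds; loss-of-signal fit relative to DMSO.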
# [14] = CCTE_Shafer_MEA_dev_network_spike_number: CCTE's Neural Network Formation Assay for Number of Network Spikes, Shafer Lab (AID 2284048);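 further: synchronized bursts across electrodes counted on days 5 7 9 12 and integrated as AUC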;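 on AC50: fit as a loss of signal meaning fewer network spikes than DMSO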
# Outline: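 Primary rat cortical neurons were seeded at 1.5 x 10^5 cells/well on PEI-coated 16-electrode MEA wells with laminin, exposed from plating day 0, compound renewed at DIV 5 and 9. Network spikes were recorded on days 5, 7, 9, 12 and summarized as trapezoidal AUC versus DMSO.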
# [15] = CCTE_Shafer_MEA_dev_network_spike_peak: CCTE's Neural Network Formation Assay for Mean Number of Electrodes in Network Spike, Shafer Lab (AID 2284049);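 further: fitted for loss of signal meaning fewer electrodes in network spikes than DMSO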
# Outline: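 Continuous 12-day exposure of rat cortical cultures, starting at plating, on MEA plates. Endpoint: electrodes participating in network-spike peaks, AUC across DIV 5–12, DMSO as negative control.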
# [16] = CCTE_Shafer_MEA_dev_spike_duration_mean: CCTE's Neural Network Formation Assay for Mean Spike Duration, Shafer Lab (AID 2284051);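 further: mean network spike duration pooled as area under curve over DIV 5 to 12 recordings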;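 on AC50: potency for a decrease in mean network spike duration versus DMSO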
# Outline: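 Spontaneous activity was recorded on days 5, 7, 9 and 12 from rat cortical cultures grown on microelectrode arrays and dosed continuously from day 0, with media and compound renewed after the DIV 5 and 9 recordings. Network-spike duration was collapsed by area under the curve.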
# [17] = CCTE_Shafer_MEA_dev_network_spike_duration_std: CCTE's Neural Network Formation Assay for Standard Deviation of Network Spike Duration, Shafer Lab (AID 2284052);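 further: hits are decreases in network spike duration SD versus DMSO vehicle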
# Outline: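 Network spike duration variability was collapsed across recordings on days 5, 7, 9 and 12 by trapezoidal area-under-curve and fitted downward against DMSO. Cultures were rat cortical neurons on PEI-coated MEA plates, dosed continuously from plating, refed with compound DIV 5/9.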
# [18] = CCTE_Shafer_MEA_dev_per_network_spike_spike_number_mean: CCTE's Neural Network Formation Assay for Mean Number of Spikes in a Network Spike, Shafer Lab (AID 2284053);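 further: fitted as decrease in spikes per network spike relative to DMSO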
# Outline: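 Mean spike count within each network spike, taken in a 0.05 s window at its peak, was recorded on days 5, 7, 9 and 12 and integrated as trapezoidal area under the curve. Rat cortical cultures on MEA plates received continuous compound from day 0, refreshed at medium changes on DIV 5 and 9.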
# [19] = CCTE_Shafer_MEA_dev_per_network_spike_spike_percent: CCTE's Neural Network Formation Assay for Percent of Spikes in a Network Spike, Shafer Lab (AID 2284054)
# Outline: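 Primary rat cortical neurons on 16-electrode MEA wells (PEI-coated, laminin at plating), exposed from day 0 with renewal at DIV 5 and 9; spikes within 0.05 s of network-spike peaks over total spikes, AUC across days 5, 7, 9, 12.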
# DIO2 (gene 1734) = assay: CCTE_GLTED_hDIO2: CCTE's human Deiodinase 2 (DIO2) Inhibition Assay, Great Lakes Toxicology and Ecology Division (GLTED) Lab (AID 2284050; active means hit-call score of the fitted dose curve at least 0.9, where 1 is the maximum)
# Outline: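 hDIO2 enzyme + test chem, 3 h → free iodide from substrate; step 2: Sandell-Kolthoff (Ce IV reduction by As, iodide-catalysed), spectrophotometric read. Triplicate plates; DMSO = baseline.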
# Chain of Estrogen receptor (Homo sapiens) (P03372 whole entry, looked up): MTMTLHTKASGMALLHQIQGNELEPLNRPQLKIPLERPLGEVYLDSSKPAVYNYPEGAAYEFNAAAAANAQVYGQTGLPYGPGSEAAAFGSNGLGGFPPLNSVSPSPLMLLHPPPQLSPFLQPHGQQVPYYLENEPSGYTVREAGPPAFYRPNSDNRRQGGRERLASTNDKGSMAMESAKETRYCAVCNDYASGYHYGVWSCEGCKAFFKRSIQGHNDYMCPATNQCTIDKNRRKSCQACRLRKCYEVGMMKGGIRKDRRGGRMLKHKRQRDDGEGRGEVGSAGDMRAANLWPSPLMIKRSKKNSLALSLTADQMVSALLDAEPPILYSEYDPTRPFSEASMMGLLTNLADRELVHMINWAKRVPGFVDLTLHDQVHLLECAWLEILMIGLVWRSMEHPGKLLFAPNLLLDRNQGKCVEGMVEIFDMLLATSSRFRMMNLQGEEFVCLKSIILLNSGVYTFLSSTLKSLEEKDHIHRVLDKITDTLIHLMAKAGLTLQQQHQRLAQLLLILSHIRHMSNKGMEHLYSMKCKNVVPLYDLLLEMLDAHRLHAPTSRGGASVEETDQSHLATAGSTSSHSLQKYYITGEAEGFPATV
smiles,measurement,setting,value
O=C1CCCCC1,outcome,[1],inactive
same,outcome,[2],inactive
same,outcome,[3],inactive
same,outcome,[4],inactive
CN(C)CCCN(C)CCCN(C)C,outcome,[1],inactive
same,outcome,[2],inactive
same,outcome,[3],inactive
same,outcome,[4],inactive
CC1(C)C(=O)NC(=O)N1CO,outcome,[1],inactive
same,outcome,[2],inactive
same,outcome,[3],inactive
same,outcome,[4],inactive
CCCCCCCC(=O)OC,outcome,[1],inactive
same,outcome,[2],inactive
same,outcome,[3],inactive
same,outcome,[4],inactive
CC(=O)OCC(COC(C)=O)OC(C)=O,outcome,[1],inactive
CC(C)OC(=O)C(C)(C)Oc1ccc(C(=O)c2ccc(Cl)cc2)cc1,outcome,[1],inactive
same,outcome,[2],inactive
same,outcome,[3],inactive
same,outcome,[4],inactive
O=C(O)CC(O)(CC(=O)O)C(=O)O,outcome,[1],inactive
same,outcome,[2],inactive
same,outcome,[4],inactive
O=[Si]=O,outcome,[1],inactive
same,outcome,[2],inactive
same,outcome,[3],inactive
same,outcome,[4],inactive
CC(=O)CC(c1ccccc1)c1c(O)c2ccccc2oc1=O (stereo not drawn),outcome,[5],inactive
same,outcome,[6],inactive
same,outcome,[1],inactive
same,outcome,[3],inactive
same,AC50,[7],2.98 µM (active)
same,outcome,[8],inactive
same,AC50,[9],2.98 µM (active)
same,outcome,[10],inactive
same,outcome,[11],inactive
same,outcome,[12],inactive
same,outcome,[13],inactive
same,outcome,[14],inactive
same,AC50,[15],2.98 µM (active)
same,outcome,[16],inactive
same,outcome,[17],inactive
same,AC50,[18],2.98 µM (active)
same,outcome,[19],inactive
CN(C)CCCN1c2ccccc2Sc2ccc(Cl)cc21,AC50,[5],3.43 µM (active)
same,AC50,[6],6.1 µM (active)
same,AC50,[7],5.17 µM (active)
same,AC50,[8],5.08 µM (active)
same,AC50,[9],4.33 µM (active)
same,AC50,[10],8.95 µM (active)
same,AC50,[11],4.79 µM (active)
same,AC50,[12],7.95 µM (active)
same,outcome,[13],inactive
same,AC50,[14],8.7 µM (active)
same,AC50,[15],5.16 µM (active)
same,AC50,[16],3.38 µM (active)
same,AC50,[17],2.81 µM (active)
same,AC50,[18],4.44 µM (active)
same,AC50,[19],9.39 µM (active)
CCCCCCCCCCCCCCCCO,outcome,[1],inactive
same,outcome,[2],inactive
same,outcome,[4],inactive
same,outcome,DIO2 (gene 1734),inactive
CC(C)c1cccc(C(C)C)c1,outcome,[1],inactive
same,outcome,[2],inactive
same,outcome,[3],inactive
same,outcome,[4],inactive

# From PubChem BioAssay (EPA / NIEHS)
